Sampled rows, rich in hits. Any-hit rate of the full collection: about 9.3%.
NPC1 prom act: activates the NPC1 promoter; Potency, µM (doses to about 9.22 µM), hits mostly activators; 2.4% of 320,000 active; Huh7 NPC1 promoter luciferase reporter, 24 h; further: nearly all actives have a fitted effect of over 60% in size
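Luciferase expression driven by the NPC1 promoter was measured in stably transfected Huh7 cells after a 24 h compound incubation, using a luciferase reagent and a luminescence read.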
Rab9 promoter act: activates the Rab9 promoter. 2.8% of 320,000 active. Potency, µM (top dose mostly 9.22 µM), most hits filed as activators. Huh7 Rab9 promoter-luciferase reporter, luminescence, 24 h; further: nearly all actives have a fitted effect of over 60% in size
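Using Huh7 cells stably transfected with Rab9 promoter–luciferase, compounds were incubated 24 h at 37 °C, 5% CO2; luciferase luminescence was read 10 min after reagent addition.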
SMN2 splice enh: enhancers of SMN2 splice variant expression; Potency, µM (highest dose often 46.1 µM), actives largely listed as activators; HEK293 SMN2-luciferase splicing reporter, luminescence, 30-36 h; 2.8% of 210,000 active; further: nearly all actives have a fitted effect of over 55% in size
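qHTS luciferase splicing reporter: luminescence rises when SMN2 exon 7 is included in transfected HEK293 cells. Compound exposure lasted 30-36 h at 37C, with 4.5 mM final sodium butyrate as control, followed by a ONE-Glo read.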
ELG1 genotoxic: genotoxicity induction in ELG1-luciferase HEK293T cells; HEK293T ELG1-luciferase reporter, luminescence, 16 h; Potency, µM (series often up to 46 µM), most hits filed as activators; AID 504466; 1.3% of 330,000 active; further: nearly all actives have a fitted effect of over 60% in size
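Reporter readout depends on ELG1 protein level, which increases with genetic stress. After 16 hr compound exposure at 37 °C, luciferase activity was quantified using ONE-Glo.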
FLuc modulator: inhibits or activates purified firefly luciferase, miR-21 counter-screen. P08659. 6.9% of 360,000 active. Potency, µM (titrated, usually from 57.5 µM), actives largely listed as inhibitors. purified FLuc, Km substrates, luminescence inhibition; further: nearly all actives have a fitted effect of over 55% in size
Target sequence (P08659 whole entry, looked up): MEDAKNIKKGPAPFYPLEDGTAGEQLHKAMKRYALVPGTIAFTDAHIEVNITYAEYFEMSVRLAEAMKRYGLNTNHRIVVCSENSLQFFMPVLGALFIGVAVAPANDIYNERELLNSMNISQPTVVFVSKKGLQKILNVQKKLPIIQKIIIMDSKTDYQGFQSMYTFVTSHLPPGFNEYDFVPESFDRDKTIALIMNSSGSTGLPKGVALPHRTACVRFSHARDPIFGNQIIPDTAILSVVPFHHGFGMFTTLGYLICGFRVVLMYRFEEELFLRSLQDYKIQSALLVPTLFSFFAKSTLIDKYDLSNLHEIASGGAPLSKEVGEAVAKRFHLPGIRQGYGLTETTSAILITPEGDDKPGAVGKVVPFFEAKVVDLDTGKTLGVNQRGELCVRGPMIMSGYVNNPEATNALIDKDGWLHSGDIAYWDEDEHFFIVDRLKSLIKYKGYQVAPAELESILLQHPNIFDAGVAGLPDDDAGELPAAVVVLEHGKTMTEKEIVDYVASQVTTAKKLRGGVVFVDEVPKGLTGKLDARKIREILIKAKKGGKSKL
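Purified P. pyralis luciferase, 10 nM final, with Km-level 10 uM D-luciferin and 10 uM ATP in 50 mM Tris acetate pH 7.5, 10 mM Mg acetate, 0.01% Tween-20, 0.05% BSA; 6-point qHTS titration about 60 µM downward; luminescence read.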
ELG1 repair inh: ELG1-dependent DNA repair inhibition; 2.3% of 330,000 active; Potency, µM (series often up to 46.1 µM), actives largely listed as inhibitors; AID 504467; HEK293T ELG1-luciferase reporter, luminescence, 16 h; DNA damage induced by 5-fluorouridine; further: nearly all actives have a fitted effect of over 55% in size
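Overnight (16 hr) co-exposure of 2,000 cells/well to 5-fluorouridine and compound at 37 °C preceded detection. Luciferase was quantified via ONE-Glo luminescence; loss of signal denotes inhibition.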
Numbers stand for hits; n = inactive; u = inconclusive; x = no result shown. The call rests on the fitted dose curve; in most records, active means well fitted curve in the direction sought with a large enough effect; inconclusive means small, poorly fitted or top-dose-only effect, or another doubt; inactive means no such curve, though single readings can be large; an effect the other way counts as inactive or inconclusive.

SMILES	NPC1 prom act	Rab9 promoter act	SMN2 splice enh	ELG1 genotoxic	FLuc modulator	ELG1 repair inh
COc1ccc(C2=NN(C(=O)COC(=O)c3ccc(S(C)(=O)=O)c([N+](=O)[O-])c3)C(c3ccco3)C2)cc1 (stereo unspecified)	x	x	x	n	x	u
COc1ccc(C(=O)N/N=C(/C)c2cccc(NC(=O)C(F)(F)F)c2)cc1	3.5µM	u	10µM	u	11µM	u
CCOC(=O)C(=CNNc1ccccc1)C(=O)OCC	n	n	x	n	n	6.51µM
COc1ccccc1C(=O)NNC(=O)c1cccc(Cl)c1	n	n	x	n	n	u
Cc1cc(C(=O)Nc2ccc(N3CCOCC3)c(Cl)c2)c(C)o1	u	2.8µM	x	u	6.7µM	u
O=C(COc1ccccc1)OCc1cc2ccccc2[nH]c1=O	n	n	n	n	21µM	u
COc1cc(/C=N/Nc2cccc(C)c2)cc(Br)c1O	n	n	n	n	u	n
c1ccc(CSc2ccc(-c3cccs3)nn2)cc1	3.2µM	2.8µM	16µM	u	1.9µM	u
Cc1ccc(C2=NN(S(C)(=O)=O)C(c3ccc4c(c3)OCO4)C2)cc1 (stereo unspecified)	3.55µM	2.51µM	17.8µM	5.17µM	1.69µM	u
O=C(N/N=C/c1cc(Br)cc(Br)c1O)c1cccc(N2CCCC2=O)c1	n	n	x	n	u	u
Cn1cnc(S(=O)(=O)N2CCN(c3ccc(F)cc3)CC2)c1	n	n	x	n	n	n
COc1ccc(NC(=O)O/N=C/c2ccncc2)cc1	n	n	n	n	u	n
COC(=O)C1=C(CN2CCc3ccccc32)NC(=O)NC1c1cc(C)ccc1C (stereo unspecified)	n	n	4.5µM	n	n	13µM
Cc1ccccc1OCc1nc(-c2ccc(NC(=O)c3cccs3)cc2)no1	u	u	u	u	12µM	u
Cc1ccc(Nc2nc(N)c3ccccc3n2)cc1Cl	0.56µM	0.63µM	x	u	0.95µM	u
CCOC(=O)Cc1csc(NC(=O)/C=C/c2ccc(OC)cc2)n1	n	n	n	n	1.35µM	u
COc1cc(CC(=O)Nc2cccc(S(=O)(=O)N(C)c3ccccc3)c2)cc(OC)c1OC	x	x	x	n	x	9.2µM
Cc1ccc(C(=O)Nc2nnn(C)n2)cc1	n	u	u	u	17µM	u
COc1cc(CNc2ccc3c(c2)ncn3C(C)C)cc(OC)c1OC	x	x	n	x	n	x
COc1ccc(-c2cc3nc4ccccc4n3c(N)c2C#N)cc1	1.78µM	2µM	x	n	u	u
COc1ccccc1NC(=O)CC(c1ccc(OC(C)C)cc1)c1ccccc1OC (stereo unspecified)	n	n	n	n	n	8.2µM
CC1=C(C#N)C(c2ccccc2)C2=C(N1)c1ccccc1C2=O (stereo unspecified)	n	n	n	n	n	n
Cc1ccc(-c2nc3ccccc3[nH]2)cc1NC(=O)c1ccc2c(c1)OCO2	u	n	n	n	10.7µM	u
O=C(O)c1ccc(N/N=C/c2ccc(C(F)(F)F)cc2)cc1	n	u	n	0.1µM	0.21µM	u
CCN1CCN(Cc2ccc(NC(=O)c3cc(NC(=O)c4ccc5n[nH]nc5c4)cc(OC)c3)cc2C(F)(F)F)CC1	n	n	x	n	2.69µM	n
SMILES	NPC1 prom act	Rab9 promoter act	SMN2 splice enh	ELG1 genotoxic	FLuc modulator	ELG1 repair inh
Clc1ccccc1OCc1nnc(-c2ccccc2)o1	2.5µM	3.5µM	16µM	u	11µM	u
Cc1ccc(NC(=O)C(=O)NCc2ccco2)cc1	x	x	18µM	x	n	x
O=C(NCc1ccccc1)Nc1cccn(Cc2c(F)cccc2Cl)c1=O	n	n	n	n	13µM	u
O=C(CCCN1C(=O)/C(=C/c2ccccc2Cl)SC1=S)NNC(=O)c1ccccc1	n	n	n	n	n	n
CCOC(=O)C1=NNC(C(=O)c2ccccc2)C1c1ccc(Cl)cc1 (stereo unspecified)	n	n	x	n	26.9µM	n
O=C(NNC(=O)c1ccccc1O)c1cc2ccccc2o1	4.5µM	u	x	u	27µM	u
Cn1c(SCC(=O)Nc2ccc(N3CCOCC3)cc2)nnc1-c1ccccc1	n	n	n	n	17µM	u
Cc1cccc(CNc2ncnc3ccc(-c4cccc(C)c4)cc23)c1	n	n	x	x	n	x
Cc1cccc(NC(=O)c2cnc3sccn3c2=O)c1	0.891µM	0.447µM	x	u	3.38µM	u
Cc1cc(C)n(CCC(=O)N/N=C/c2ccc(O)cc2)n1	n	n	n	n	n	n
O=C(OCC(=O)N1CCc2ccccc21)c1cccnc1Cl	n	n	n	u	11µM	u
Cc1ccc(-c2nc(Nc3cccc(C)c3)sc2CC(=O)O)cc1	n	n	x	u	u	u
COC(=O)c1sc2nc3c(cc2c1N)CCCC3	1.4µM	0.5µM	10µM	u	3µM	u
COc1ccc(NC(=O)COc2ccc3oc(=O)cc(C)c3c2)cc1	n	n	x	n	n	n
CC(C)c1ccc(NC(=O)c2sccc2-n2cccc2)cc1	3.98µM	2.82µM	x	n	u	u
Clc1ccc(Nc2ncnc3ccc(Br)cc23)cc1	n	n	x	n	n	u
CCCCOC(=O)C1CN(c2ccccc2)N=C1C(C)=O (stereo unspecified)	n	n	n	n	u	n
CCCN(CCC)CCCNC(=O)C(NS(=O)(=O)c1ccc2c(c1)CCC(=O)N2)c1ccccc1 (stereo unspecified)	n	n	n	n	n	n
O=S(=O)(/N=C(/Nc1ccccc1)C(F)(F)F)c1ccccc1	n	n	n	n	n	n
CN1C(=O)CS(=O)c2ccc(C(=O)NCCC3=CCCCC3)cc21 (stereo unspecified)	n	n	n	n	n	u
CSc1ccccc1C(=O)NCCOc1ccccc1C	n	n	n	n	n	n
CSc1cccc(NC(=S)N2CCCN(Cc3ccc(F)cc3)C2)c1	n	n	n	n	n	n
O=C(O)c1ccc(Nc2nc(-c3cccnc3)cs2)cc1	u	u	x	n	5.4µM	u
COc1ccc(C(O)c2nc3ccccc3n2C)cc1OC (stereo unspecified)	n	n	n	n	n	9.2µM
CN(C)c1ccc(/C=N/NC(=O)c2ccccn2)cc1	0.5µM	0.13µM	x	1.2µM	1.7µM	u
SMILES	NPC1 prom act	Rab9 promoter act	SMN2 splice enh	ELG1 genotoxic	FLuc modulator	ELG1 repair inh
COc1ccc(OC)c(S(=O)(=O)NCCc2cn3ccsc3n2)c1	n	n	n	n	n	n
O=C(Nc1nc2ccccc2[nH]1)c1ccccc1[N+](=O)[O-]	u	n	13µM	n	u	u
Cc1ccc(CSc2nnc(NC(=O)C3=COCCO3)s2)cc1	n	n	x	n	27µM	u
O=C(Nc1nccs1)c1ccc2ccccc2c1	3.2µM	3.2µM	x	n	3µM	u
N/C(=N\OC(=O)COc1cc(Cl)c(Cl)cc1Cl)c1ccccn1	0.794µM	1.12µM	11.2µM	u	2.39µM	u
O=C(COc1ccc2ccccc2c1)Nc1ccc(Cc2ccncc2)cc1	n	n	n	n	n	n
